TGFb inhibitor = qHTS for Inhibitors of TGF-b. HepG2 CAGA-GFP TGF-b/SMAD3 reporter, GFP fluorescence, 18 h; TGF-beta stimulated, 500 pg/mL final. Potency, µM (titrated, usually from 46.1 µM), for the others: top-dose activity, negative = inhibition, most hits filed as inhibitors. actives 1.2% (n = 410,000); further: on the % scale 0 is the no-effect control and ±100 the full control effect; nearly all actives have a fitted effect of over 65% in size
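GFP signal (ex488/em500-530) from TGF-beta-stimulated HEPG2 CAGA-GFP cells, 500 pg/mL final, 18 h at 37 degrees C in DMEM plus 1% FBS, normalized to unstimulated and DMSO-stimulated controls.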
HT1080-NT tox = qHTS for induction of synthetic lethality in tumor cells producing 2HG: qHTS for the HT-1080-NT fibrosarcoma cell line | HT-1080-NT fibrosarcoma viability, CellTiter-Glo ATP luminescence, 48 h | Potency, µM (titrated, usually from 46.1 µM), for inactives: at the highest dose activity, negative = less viability, usual class: cytotoxic | actives 1.6% (n = 360,000) | AID 686970, 2013;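 further: NT is the 2HG producing partner of a matched IDH1 knockdown line; 0% = DMSO-treated cells and -100% = media-only wells without cells; nearly all actives have a fitted effect of over 55% in size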
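Viability by CellTiter-Glo luminescence after 48 h compound exposure at 37C of HT-1080-NT cells (750/well, RPMI, 5% FBS). % activity scaled between DMSO wells and medium-only wells, then curve-fitted and categorized by curve class.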
HT1080 IDH1KD tx = qHTS for induction of synthetic lethality in tumor cells producing 2HG: qHTS for the HT-1080-IDH1KD cell line; HT-1080 IDH1 knockdown viability, ATP luminescence, 48 h; actives 2% (n = 360,000); AID 686971, 2013; Potency, µM (titrated, usually from 46.1 µM), without a hit: at the highest dose activity, negative = toxicity, usual class: cytotoxic;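 further: 0% = DMSO wells and -100% = cell-free medium wells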
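HT-1080-IDH1KD cells (IDH1 knocked down), 750/well in RPMI with 5% FBS, treated with compound 48 h at 37 degrees C. Viability by CellTiter-Glo luminescence, normalised to DMSO and no-cell wells; concentration-response curves classed.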
DT40 TDP1 no CPT = qHTS for Inhibitors of human tyrosyl-DNA phosphodiesterase 1 (TDP1): qHTS in cells in absence of CPT. DT40 Tdp1-/- hTDP1 cells, no CPT, ATP luminescence, 48 h. Potency, µM (titrated, usually from 46.2 µM), for the others: at the highest dose activity change, negative = growth inhibition, hits mostly inhibitors. actives 15% (n = 420,000). AID 686978, 2013; further: on the % scale 0 is the no-effect control and ±100 the full control effect; nearly all actives have a fitted effect of over 55% in size
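Growth kinetics read by CellTiter-Glo luminescence after ≥48 hr at 37 °C. Cells: DT40 Tdp1-/- stably carrying human TDP1, 400 per well, compound exposure in the absence of CPT (DMSO vehicle).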
HepG2 tox = qHTS for Inhibitors of TGF-b: Cytotox Counterscreen | HepG2 CAGA-GFP viability, ATP luminescence, 18 h | Potency, µM (doses to about 46.1 µM), for inactives: top-dose activity change, negative = cytotoxicity, usual class: cytotoxic | actives 0.76% (n = 410,000) | AID 588856, 2011
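HepG2 CAGA-GFP cells (1000/well, DMEM with 1% FBS) received compound, then TGF-beta at 500 pg/mL final, and were incubated 18 hours at 37 degrees C. Viability was read by CellTiter-Glo luminescence. Media-only wells were set as complete cell-killing and DMSO as no toxicity.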
DT40 TDP1 CPT = qHTS for Inhibitors of human tyrosyl-DNA phosphodiesterase 1 (TDP1): qHTS in cells in presence of CPT; Potency, µM (top dose mostly 46.2 µM), inactives show top-dose activity change, negative = growth inhibition, most hits filed as inhibitors; chicken DT40 Tdp1-/-;hTDP1 cells + 20 nM CPT, ATP luminescence, 48 h; AID 686979, 2013; actives 12% (n = 420,000); further: on the % scale 0 is the no-effect control and ±100 the full control effect; nearly all actives have a fitted effect of over 55% in size
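Cell growth measured by CellTiter-Glo luminescence after a minimum 48 h, 37 C compound exposure with 20 nM CPT in Tdp1-knockout DT40 cells stably expressing hTDP1, seeded 400/well; qHTS titration format.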
* marks the source's active call; other numbers are inactive results; ! = not active in a repeat; [ ] = dose if it differs, or a comment. Only some compounds are listed: those with a hit (about 17% of all), similar ones and a draw of the others. The call rests on the fitted dose curve; in most records, active means well fitted curve in the direction sought with a large enough effect; inconclusive means small, poorly fitted or top-dose-only effect, or another doubt; inactive means no such curve, though single readings can be large; an effect the other way counts as inactive or inconclusive. Potency means the concentration at half of the fitted maximal effect.

Screening CS(=O)(=O)N(Cc1ccc(Cl)cc1)c1ccc(C(=O)N/N=C/c2cc3ccccc3nc2Cl)cc1 returned TGFb inhibitor 11%, HT1080-NT tox 2%, HT1080 IDH1KD tx 9%, DT40 TDP1 no CPT 23µM*, HepG2 tox 24% and DT40 TDP1 CPT inconclusive.
CN(C)c1ccc(N=Nc2ccccc2C(=O)OCC(=O)NCC2CCCCC2)cc1 was read as TGFb inhibitor inconclusive, HT1080-NT tox -2%, HT1080 IDH1KD tx -13%, DT40 TDP1 no CPT 21µM*, HepG2 tox -12% and DT40 TDP1 CPT inconclusive.
O=C(CC1(O)C(=O)N(Cc2ccccc2)c2ccccc21)c1ccncc1 (stereo not drawn) was read as TGFb inhibitor 0%, HT1080-NT tox -1%, HT1080 IDH1KD tx -3%, DT40 TDP1 no CPT 3.7µM*, HepG2 tox 9% and DT40 TDP1 CPT 3.7µM*.
`COc1ccc(S(=O)(=O)N(C)CC(=O)Nc2ccc(C)cc2)cc1OC` gave TGFb inhibitor 2%, HT1080-NT tox -4%, HT1080 IDH1KD tx -2%, DT40 TDP1 no CPT inconclusive, HepG2 tox -20% and DT40 TDP1 CPT 23µM*.
`COCCNc1nc(NCc2cc(-c3ccc(OC)cc3)no2)c2sccc2n1` gave TGFb inhibitor inconclusive, HT1080-NT tox inconclusive, HT1080 IDH1KD tx 13µM*, DT40 TDP1 no CPT 18µM*, HepG2 tox -41% and DT40 TDP1 CPT inconclusive.
For COc1ccc(-c2nc(NC(=O)c3ccco3)sc2C)cc1 the results were TGFb inhibitor -18%, HT1080-NT tox 0%, HT1080 IDH1KD tx -22%, DT40 TDP1 no CPT 23µM*, HepG2 tox -23% and DT40 TDP1 CPT 21µM*.
`CC1CCCC(NC(=O)CSc2ccc(F)cc2)C1C` (stereo not drawn) gave TGFb inhibitor 0%, HT1080-NT tox -7%, HT1080 IDH1KD tx -8%, DT40 TDP1 no CPT 3%, HepG2 tox -2% and DT40 TDP1 CPT -2%.
COc1cccc(CNC(=O)CN2c3cccc4cccc(c34)S2(=O)=O)c1 was read as TGFb inhibitor 0%, HT1080-NT tox -5%, HT1080 IDH1KD tx -10%, DT40 TDP1 no CPT 1%, HepG2 tox -4% and DT40 TDP1 CPT -6%.
`CC1CCC(NC(=O)CSc2nncs2)CC1` (stereo not drawn) gave TGFb inhibitor 7%, HT1080-NT tox 14%, HT1080 IDH1KD tx 10%, DT40 TDP1 no CPT -7%, HepG2 tox 3% and DT40 TDP1 CPT 2%.
For CC1=NN(c2ccccc2)C(=O)/C1=C/C=C/C=C/N(C)C the results were TGFb inhibitor 13%, HT1080-NT tox -11%, HT1080 IDH1KD tx inconclusive, DT40 TDP1 no CPT inconclusive, HepG2 tox -6% and DT40 TDP1 CPT inconclusive.
For COc1cc(NC(=O)c2cc3ccccc3o2)ccc1NC(=O)c1ccco1 the results were TGFb inhibitor 8%, HT1080-NT tox -6%, HT1080 IDH1KD tx 1%, DT40 TDP1 no CPT -28%, HepG2 tox -40% and DT40 TDP1 CPT -4%.
`Cc1ccc(S(=O)(=O)n2cnc3ccccc32)cc1` gave TGFb inhibitor -7%, HT1080-NT tox 4%, HT1080 IDH1KD tx -5%, DT40 TDP1 no CPT 0%, HepG2 tox -37% and DT40 TDP1 CPT 17%.
O=C(O)c1cc(NS(=O)(=O)c2ccc(N3CCCCC3)c([N+](=O)[O-])c2)cc(C(=O)O)c1 was read as TGFb inhibitor -2%, HT1080-NT tox -3%, HT1080 IDH1KD tx 8%, DT40 TDP1 no CPT -11%, HepG2 tox -65% and DT40 TDP1 CPT -23%.
Screening CCC1CCCCN1CCCNC(=O)c1cc2c(=O)oc3ccc(C)cc3c2s1 (stereo not drawn) returned TGFb inhibitor -3%, HT1080-NT tox -8%, HT1080 IDH1KD tx -8%, DT40 TDP1 no CPT inconclusive, HepG2 tox -26% and DT40 TDP1 CPT inconclusive.

Screens as filed in PubChem BioAssay.
